# According to PubChem BioAssay AID1159580 (chemical genetic matrix, 2015):
# About 2,000 (36%) of roughly 5,500 compounds were called active. Another 18% or so got no clear call; they are omitted. Some of the results follow. Unmarked numbers belong to inactive results. Cut-off read from the data, not from the text of the source: active = normalized growth mostly below about 0.91 (no sharp cut-off); inconclusive = no clear call, values can overlap the other calls; inactive = mostly above about 0.92.
# Test: chemical genetic growth profiling, strain panel (AID 1159580);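 note: tested at 20 µM; growth read once vehicle control cultures reached saturation at 30 °C; 1 = growth at the plate median or of vehicle wells; lower values mean less growth of the strain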
# Details: growth OD
smiles,measurement,setting,value
CCOc1nc2cccc(C(=O)OC(C)OC(=O)OC3CCCCC3)c2n1Cc1ccc(-c2ccccc2-c2nn[nH]n2)cc1 (configuration not stated),normalized growth,"S. cerevisiae deletion strains, locus YJR075W, strain HOC1, hits give low values",0.989
same,normalized growth,"S. cerevisiae deletion strains, locus YKL009W, strain mrt4, hits give low values",1.1
same,normalized growth,"S. cerevisiae deletion strains, locus YKL068W, hits give low values",0.997
same,normalized growth,"S. cerevisiae deletion strains, locus YKL085W, strain MDH1 (second series), hits give low values",0.994
same,normalized growth,"S. cerevisiae deletion strains, locus YKL085W, strain MDH1, hits give low values",0.994
same,normalized growth,"S. cerevisiae deletion strains, locus YKL160W, strain elf1, hits give low values",1.02
same,normalized growth,"S. cerevisiae deletion strains, locus YKL190W, strain CNB1, hits give low values",0.999
same,normalized growth,"S. cerevisiae deletion strains, locus YKR001C, strain vps1, hits give low values",0.963
same,normalized growth,"S. cerevisiae deletion strains, locus YKR026C, strain gcn3, hits give low values",1.03
same,normalized growth,"S. cerevisiae deletion strains, locus YKR091W, strain srl3, hits give low values",1.02
same,normalized growth,"S. cerevisiae deletion strains, locus YLL001W, strain dnm1, hits give low values",1.03
same,normalized growth,"S. cerevisiae deletion strains, locus YLL026W, hits give low values",1.01
same,normalized growth,"S. cerevisiae deletion strains, locus YLL041C, strain sdh2, hits give low values",1.01
same,normalized growth,"S. cerevisiae deletion strains, locus YLR027C, strain aat2, hits give low values",1.02
same,normalized growth,"S. cerevisiae deletion strains, locus YLR039C, strain RIC1, hits give low values",0.815
same,normalized growth,"S. cerevisiae deletion strains, locus YLR058C, strain SHM2, hits give low values",1.01
same,normalized growth,"S. cerevisiae deletion strains, locus YLR102C, strain apc9, hits give low values",0.998
same,normalized growth,"S. cerevisiae deletion strains, locus YLR113W, strain HOG1, hits give low values",1.03
same,normalized growth,"S. cerevisiae deletion strains, locus YLR221C, strain rsa3, hits give low values",1.01
same,normalized growth,"S. cerevisiae deletion strains, locus YLR258W, strain gsy2, hits give low values",1.02
same,normalized growth,"S. cerevisiae deletion strains, locus YLR262C, strain YPT6 (second series), hits give low values",0.826 (active)
same,normalized growth,"S. cerevisiae deletion strains, locus YLR262C, strain YPT6, hits give low values",0.797
same,normalized growth,"S. cerevisiae deletion strains, locus YLR268W, strain sec22, hits give low values",0.981
same,normalized growth,"S. cerevisiae deletion strains, locus YLR320W, strain mms22, hits give low values",0.999
same,normalized growth,"S. cerevisiae deletion strains, locus YLR330W, strain CHS5, hits give low values",1
same,normalized growth,"S. cerevisiae deletion strains, locus YLR342W, strain FKS1 (second series), hits give low values",0.862
same,normalized growth,"S. cerevisiae deletion strains, locus YLR342W, strain FKS1, hits give low values",1.02
same,normalized growth,"S. cerevisiae deletion strains, locus YLR357W, strain rsc2, hits give low values",1.07
same,normalized growth,"S. cerevisiae deletion strains, locus YLR370C, strain arc18, hits give low values",1.02
same,normalized growth,"S. cerevisiae deletion strains, locus YLR371W, strain rom2, hits give low values",0.997
same,normalized growth,"S. cerevisiae deletion strains, locus YLR384C, strain iki3, hits give low values",1.01
same,normalized growth,"S. cerevisiae deletion strains, locus YLR418C, strain cdc73, hits give low values",0.959
same,normalized growth,"S. cerevisiae deletion strains, locus YML016C, strain PPZ1, hits give low values",1.01
same,normalized growth,"S. cerevisiae deletion strains, locus YML032C, strain rad52, hits give low values",1
same,normalized growth,"S. cerevisiae deletion strains, locus YML120C, strain ndi1, hits give low values",1.04
same,normalized growth,"S. cerevisiae deletion strains, locus YML124C, strain tub3, hits give low values",1
same,normalized growth,"S. cerevisiae deletion strains, locus YMR058W, strain fet3, hits give low values",1.02
same,normalized growth,"S. cerevisiae deletion strains, locus YMR078C, strain ctf18, hits give low values",1.01
same,normalized growth,"S. cerevisiae deletion strains, locus YMR125W, strain sto1, hits give low values",1.06
same,normalized growth,"S. cerevisiae deletion strains, locus YMR129W, hits give low values",1.03
same,normalized growth,"S. cerevisiae deletion strains, locus YMR205C, strain PFK2, hits give low values",0.99
same,normalized growth,"S. cerevisiae deletion strains, locus YMR223W, strain ubp8, hits give low values",0.984
same,normalized growth,"S. cerevisiae deletion strains, locus YMR231W, strain pep5, hits give low values",1.02
same,normalized growth,"S. cerevisiae deletion strains, locus YMR263W, strain SAP30, hits give low values",1
same,normalized growth,"S. cerevisiae deletion strains, locus YMR307W, strain GAS1, hits give low values",0.734
same,normalized growth,"S. cerevisiae deletion strains, locus YNL067W, strain RPL9B, hits give low values",0.992
same,normalized growth,"S. cerevisiae deletion strains, locus YNL071W, strain lat1, hits give low values",1.02
same,normalized growth,"S. cerevisiae deletion strains, locus YNL128W, strain TEP1, hits give low values",0.995
same,normalized growth,"S. cerevisiae deletion strains, locus YNL153C, strain GIM3, hits give low values",1
same,normalized growth,"S. cerevisiae deletion strains, locus YNL183C, strain NPR1, hits give low values",0.968
same,normalized growth,"S. cerevisiae deletion strains, locus YNL209W, strain ssb2, hits give low values",1
same,normalized growth,"S. cerevisiae deletion strains, locus YNL233W, strain BNI4, hits give low values",0.999
same,normalized growth,"S. cerevisiae deletion strains, locus YNL248C, strain rpa49, hits give low values",1.02
same,normalized growth,"S. cerevisiae deletion strains, locus YNL250W, strain rad50, hits give low values",0.991
same,normalized growth,"S. cerevisiae deletion strains, locus YNL271C, strain bni1, hits give low values",1
same,normalized growth,"S. cerevisiae deletion strains, locus YNL298W, strain CLA4, hits give low values",1
same,normalized growth,"S. cerevisiae deletion strains, locus YNL307C, strain MCK1, hits give low values",0.995
same,normalized growth,"S. cerevisiae deletion strains, locus YNL322C, strain KRE1 (second series), hits give low values",1.03
same,normalized growth,"S. cerevisiae deletion strains, locus YNL322C, strain KRE1, hits give low values",1
same,normalized growth,"S. cerevisiae deletion strains, locus YNR049C, strain mso1, hits give low values",1.04
same,normalized growth,"S. cerevisiae deletion strains, locus YNR052C, strain pop2, hits give low values",1
same,normalized growth,"S. cerevisiae deletion strains, locus YOL006C, strain TOP1, hits give low values",0.763
same,normalized growth,"S. cerevisiae deletion strains, locus YOL012C, strain htz1",0.976
same,normalized growth,"S. cerevisiae deletion strains, locus YOL147C, strain pex11, hits give low values",1
same,normalized growth,"S. cerevisiae deletion strains, locus YOR001W, strain rrp6, hits give low values",1.02
same,normalized growth,"S. cerevisiae deletion strains, locus YOR061W, strain CKA2, hits give low values",1
same,normalized growth,"S. cerevisiae deletion strains, locus YOR069W, strain VPS5, hits give low values",1
same,normalized growth,"S. cerevisiae deletion strains, locus YOR070C, strain gyp1, hits give low values",1
same,normalized growth,"S. cerevisiae deletion strains, locus YOR080W, strain dia2, hits give low values",1.02
same,normalized growth,"S. cerevisiae deletion strains, locus YOR083W, strain WHI5, hits give low values",1.01
same,normalized growth,"S. cerevisiae deletion strains, locus YOR106W, strain vam3, hits give low values",0.983
same,normalized growth,"S. cerevisiae deletion strains, locus YOR136W, strain idh2, hits give low values",0.984
same,normalized growth,"S. cerevisiae deletion strains, locus YOR144C, strain elg1, hits give low values",0.993
same,normalized growth,"S. cerevisiae deletion strains, locus YOR184W, strain ser1, hits give low values",0.952
same,normalized growth,"S. cerevisiae deletion strains, locus YOR231W, strain MKK1, hits give low values",0.998
same,normalized growth,"S. cerevisiae deletion strains, locus YOR265W, strain rbl2, hits give low values",1.02
same,normalized growth,"S. cerevisiae deletion strains, locus YOR270C, strain vph1, hits give low values",1.04
same,normalized growth,"S. cerevisiae deletion strains, locus YOR290C, strain snf2, hits give low values",1.02
same,normalized growth,"S. cerevisiae deletion strains, locus YOR316C, strain cot1, hits give low values",0.996
same,normalized growth,"S. cerevisiae deletion strains, locus YPL051W, strain arl3, hits give low values",0.999
same,normalized growth,"S. cerevisiae deletion strains, locus YPL055C, strain LGE1, hits give low values",0.988
same,normalized growth,"S. cerevisiae deletion strains, locus YPL078C, strain atp4, hits give low values",1.05
same,normalized growth,"S. cerevisiae deletion strains, locus YPL106C, strain sse1, hits give low values",0.993
same,normalized growth,"S. cerevisiae deletion strains, locus YPL240C, strain hsp82, hits give low values",1.01
same,normalized growth,"S. cerevisiae deletion strains, locus YPL241C, strain CIN2, hits give low values",1
same,normalized growth,"S. cerevisiae deletion strains, locus YPL256C, strain CLN2, hits give low values",0.961
same,normalized growth,"S. cerevisiae deletion strains, locus YPR119W, strain clb2, hits give low values",0.992
same,normalized growth,"S. cerevisiae deletion strains, locus YPR141C, strain kar3, hits give low values",0.998
same,normalized growth,"S. cerevisiae deletion strains, locus YPR163C, strain tif3, hits give low values",0.99
same,normalized growth,"S. cerevisiae deletion strains, locus YPR167C, strain met16, hits give low values",1
same,normalized growth,"S. cerevisiae deletion strains, strain wtn01, hits give low values",0.989
same,normalized growth,"S. cerevisiae strains, strain wild type, hits give low values",0.997
